Laboratory results as given in ChEMBL document CHEMBL3433997, “St. Jude Leishmania screening dataset” (2016).

What was measured:
Type in all cases: functional
[1] = biological target: Solute carrier family 2, facilitated glucose transporter member 1 (Homo sapiens) (UniProt P11166); assay: ST_JUDE_LEISH: Cytotoxicity at 2uM final concentration against transgenic Leishmania Mexicana promastigotes LmGLUT1 that are glucose transport deficient and complemented with the human glucose transporter GLUT1. Activity is measured by DNA content using SYBR green in vitro
Sequence of Solute carrier family 2, facilitated glucose transporter member 1 (Homo sapiens) (P11166 whole entry): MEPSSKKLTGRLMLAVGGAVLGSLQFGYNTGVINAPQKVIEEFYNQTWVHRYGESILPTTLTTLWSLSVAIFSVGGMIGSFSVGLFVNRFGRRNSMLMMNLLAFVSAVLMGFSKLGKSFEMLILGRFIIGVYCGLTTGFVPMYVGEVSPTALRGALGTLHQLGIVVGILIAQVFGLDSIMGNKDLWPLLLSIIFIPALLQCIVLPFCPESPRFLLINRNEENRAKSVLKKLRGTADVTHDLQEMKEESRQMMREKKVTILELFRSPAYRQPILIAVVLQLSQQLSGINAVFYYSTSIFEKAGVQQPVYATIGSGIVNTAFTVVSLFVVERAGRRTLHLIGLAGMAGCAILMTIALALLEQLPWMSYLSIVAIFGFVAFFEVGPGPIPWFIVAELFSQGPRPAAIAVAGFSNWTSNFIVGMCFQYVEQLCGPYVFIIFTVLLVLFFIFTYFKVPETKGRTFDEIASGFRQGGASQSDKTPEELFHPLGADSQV

[2] = biological target: Hexose transporter 1 (Plasmodium falciparum) (UniProt O97467); assay: ST_JUDE_LEISH: Cytotoxicity at 2uM final concentration against transgenic Leishmania Mexicana promastigotes LmPfHT that are glucose transport deficient and complemented with the Plasmodium falciparum hexose transporter. Activity is measured by DNA content using SYBR green in vitro
[3] = biological target: Glucose transporter (Leishmania mexicana) (UniProt O61059); assay: ST_JUDE_LEISH: Cytotoxicity at 2uM final concentration against transgenic Leishmania Mexicana promastigotes LmGT2 that are glucose transport deficient and complemented with the L. Mexicana glucose transporter 2. Activity is measured by DNA content using SYBR green in vitro

Q: Which results are given for COc1cccc(Nc2nccc(-c3c(-c4cccc(NC(=O)c5c(F)cccc5F)c4)nn4ccccc34)n2)c1?
A: inhibition [1]: 5%; inhibition [2]: 13.3%; inhibition [3]: 5.92%

Q: What does the source list for COc1cccc2cc(C(=O)N[C@@H](CC(C)C)C(=O)NC3CC[C@@H](C)N(C(=O)Nc4ccncc4)CC3=O)oc12 (stereo partly specified)?
A: inhibition [1]: 9.49%; inhibition [2]: 4.38%; inhibition [3]: 3.24%

Q: Which results are given for CC(CNC(=O)[C@H]1CNCCN1C(=O)CCCc1ccccc1)c1ccccc1 (stereo partly specified)?
A: inhibition [1]: 0.97%; inhibition [2]: -1.25%; inhibition [3]: -0.23%

Q: What does the source list for COc1ccc2nccc([C@@H](O)CN3CCC(NC(=O)c4ccc5cc[nH]c5c4)CC3)c2c1?
A: inhibition [1]: 4.43%; inhibition [2]: 4.82%; inhibition [3]: 1.32%

Q: How did the inhibition [1] turn out when O=C(/C=C/c1cc(C(F)(F)F)ccc1F)NCCCCCN1CCC(c2c[nH]c3ccccc23)CC1 was run?
A: 0.77%

Q: And the inhibition [2]?
A: 1.47%

Q: What about the inhibition [3] of the same molecule?
A: 0.28%

Q: Which results are given for CCc1ccc(CN2CCC(CNC(=O)c3cc(-c4cccc(F)c4)cs3)C2)cc1 (stereo unspecified)?
A: inhibition [1]: -0.39%; inhibition [2]: 1.94%; inhibition [3]: 1.42%

Q: With NC1CCN(Cc2ccc(-c3ccc(-c4nc5cc(F)ccc5[nH]4)s3)cc2)C1 (stereo unspecified) as the molecule, how does the inhibition [1] read?
A: 0.37%

Q: What about the inhibition [2] of the same molecule?
A: 4.62%

Q: What about the inhibition [3] of the same molecule?
A: 5.81%

Q: Which results are given for O=C(NC1CCCCN(Cc2ccccc2O)C1)c1ccc(Cl)c(Cl)c1 (stereo unspecified)?
A: inhibition [1]: 7.63%; inhibition [2]: 5.13%; inhibition [3]: 3.76%

Q: How did the inhibition [1] turn out when COc1cc2nc(NCCc3ccccc3)nc(NCc3nccs3)c2cc1OC was run?
A: 1.89%

Q: And the inhibition [2]?
A: 2.47%

Q: And the inhibition [3]?
A: 0.04%

Q: CC1CCC(C[C@@H](C(=O)N[C@H](C(=O)Nc2nccs2)[C@@H](C)O)[C@H](CCC(F)(F)F)N(O)C=O)CC1 (stereo partly specified) was tested. Which inhibition [1] did it give?
A: 0.36%

Q: What about the inhibition [2] of the same molecule?
A: -2.34%

Q: And the inhibition [3]?
A: 0.78%

Q: How did the inhibition [1] turn out when O=C(c1cnn(-c2ccccc2)c1C(F)(F)F)N1CCN(c2ccnc3cc(Cl)ccc23)CC1 was run?
A: 1.81%

Q: And the inhibition [2]?
A: 1.39%

Q: And the inhibition [3]?
A: 2.15%

Q: Which inhibition [1] does the source give for CS(=O)(=O)c1ccc(CCNCc2ccc(-c3ccc(CNC4Cc5ccccc5C4)cc3)nc2)cc1 here?
A: -0.55%

Q: What about the inhibition [2] of the same molecule?
A: -0.45%

Q: What about the inhibition [3] of the same molecule?
A: 2.3%

Q: CC(O)C1CCCCN1C(=O)c1cccc(-c2ccc(-c3nc4ccccc4[nH]3)s2)c1 (stereo unspecified) was tested. Which inhibition [1] did it give?
A: 3.87%

Q: And the inhibition [2]?
A: 5.96%

Q: And the inhibition [3]?
A: 5.38%

Q: What does the source list for COc1ccc2nccc([C@@H](O)CN3CCC(NC(=O)/C(=C/c4ccccc4)c4ccc(-c5ccccc5)cc4)CC3)c2c1?
A: inhibition [1]: 1.6%; inhibition [2]: 0.83%; inhibition [3]: 0.6%

Q: CC(C)Sc1nc2c(c(=O)n1Cc1ccco1)C1(CCCCC1)Cc1ccccc1-2 was tested. Which inhibition [1] did it give?
A: 2.09%

Q: What about the inhibition [2] of the same molecule?
A: 2.03%

Q: And the inhibition [3]?
A: 1.54%

Q: FC(F)(F)c1cccc(CCNc2nccc(NCc3ccccc3Cl)n2)c1 was tested. Which inhibition [1] did it give?
A: 5.73%

Q: What about the inhibition [2] of the same molecule?
A: 4.26%

Q: What about the inhibition [3] of the same molecule?
A: 0.1%

Q: Which inhibition [1] does the source give for CCOc1cc(C)ccc1N1CCN(CCCCNC(=O)c2ccc(NC(=O)c3ccc(Cl)cc3)cc2)CC1 here?
A: 0.02%

Q: What about the inhibition [2] of the same molecule?
A: -2.19%

Q: And the inhibition [3]?
A: -0.2%

Q: What does the source list for Cc1ccc2[nH]ncc2c1N(CC1CCCCC1)c1ccnc(Nc2ccc(OCC(O)CN3CC=CCC3)cc2)n1 (stereo unspecified)?
A: inhibition [1]: 2.37%; inhibition [2]: 3.33%; inhibition [3]: -0.59%

Q: How did the inhibition [1] turn out when O=C(Nc1ccc(N2CCN(Cc3ccccc3)CC2)cc1)c1cccs1 was run?
A: 0.15%

Q: And the inhibition [2]?
A: 0.83%

Q: What about the inhibition [3] of the same molecule?
A: -1.68%

Q: How did the inhibition [1] turn out when Cc1[nH]c(C)c(-c2ccc(-c3cccc(Cl)c3)nc2)c(=O)c1Cl was run?
A: 0.79%

Q: What about the inhibition [2] of the same molecule?
A: 2.52%

Q: And the inhibition [3]?
A: 1.48%

Q: Which results are given for COc1cc(Cc2cnc(N)nc2N)cc(OCCCCCCC(=O)O)c1OC?
A: inhibition [1]: 0.12%; inhibition [2]: -0.55%; inhibition [3]: -0.96%

Q: For CCc1cc(Br)c(CNCCCNc2cc(=O)c3ccccc3[nH]2)s1, which inhibition [1] is on record?
A: 0.41%

Q: And the inhibition [2]?
A: -0.52%

Q: And the inhibition [3]?
A: -2.7%

Q: With CC(C)(C)OC(=O)N1CCC(C2CCN(C(=O)OC(C)(C)C)CC2)CC1 as the molecule, how does the inhibition [1] read?
A: -2.91%

Q: And the inhibition [2]?
A: -1.6%

Q: And the inhibition [3]?
A: -1.48%

Q: With O=C(NC1CCN(c2ccnc3cc(Cl)ccc23)C1)c1cccc(F)c1 (stereo unspecified) as the molecule, how does the inhibition [1] read?
A: 0.95%

Q: What about the inhibition [2] of the same molecule?
A: 1.46%

Q: And the inhibition [3]?
A: 1.42%

Q: Which results are given for Cc1cnc(C(=O)Nc2cccc(-c3cccc(-c4nc5cccc(C)c5[nH]4)c3)c2)cn1?
A: inhibition [1]: 4.11%; inhibition [2]: 2.89%; inhibition [3]: 0.5%

Q: With COc1ccc(Cn2ccc3c4c(N)nc(N)nc4ccc32)cc1 as the molecule, how does the inhibition [1] read?
A: 97.9%

Q: What about the inhibition [2] of the same molecule?
A: 89.3%

Q: And the inhibition [3]?
A: 90.1%

Q: O=C(Nc1cc(C(F)(F)F)ccc1N1CCOCC1)C(Cl)(Cl)Cl was tested. Which inhibition [1] did it give?
A: 10.4%

Q: What about the inhibition [2] of the same molecule?
A: 9.77%

Q: And the inhibition [3]?
A: 9.48%

Q: Which inhibition [1] does the source give for CO/C(=C\C=C\c1cc2cc(Cl)c(Cl)cc2[nH]1)C(=O)NCCN1CCCCC1 here?
A: 0.85%

Q: What about the inhibition [2] of the same molecule?
A: 1.14%

Q: And the inhibition [3]?
A: 0.35%

Q: With COCCNC(=O)C1CCN(C(c2ccc(Cl)cc2)c2ccc(Cl)cc2)CC1 as the molecule, how does the inhibition [1] read?
A: 7.23%

Q: And the inhibition [2]?
A: 6.03%

Q: And the inhibition [3]?
A: 9.02%

Q: Which results are given for N#Cc1cc(C(=O)Nc2ccccc2)c(N)nc1SCC(=O)NC(c1ccccc1)c1cccs1 (stereo unspecified)?
A: inhibition [1]: 4.19%; inhibition [2]: 1.36%; inhibition [3]: 4.48%

Q: How did the inhibition [1] turn out when Cc1c2ccncc2c(C)c2c1[nH]c1cc(Cc3ccccc3)c(O)cc12 was run?
A: 3.52%

Q: And the inhibition [2]?
A: 4.1%

Q: And the inhibition [3]?
A: -3.09%

Q: How did the inhibition [1] turn out when COc1cccc([C@@H](CC(=O)Nc2cc(C(F)(F)F)ccc2OC)Nc2ccc(C#N)c3ccccc23)c1 was run?
A: 7.27%

Q: What about the inhibition [2] of the same molecule?
A: 5.34%

Q: What about the inhibition [3] of the same molecule?
A: 4.83%

Q: How did the inhibition [1] turn out when Cc1cccc2nc(-c3cccc(-c4cccc(NC(=O)Nc5ccccc5)c4)c3)[nH]c12 was run?
A: 3.85%

Q: What about the inhibition [2] of the same molecule?
A: 3.36%

Q: And the inhibition [3]?
A: 3.26%

Q: COc1ccc2nccc([C@@H](O)CN3CCC(NCCOc4cc(F)cc(F)c4)CC3)c2c1 was tested. Which inhibition [1] did it give?
A: 9.84%

Q: And the inhibition [2]?
A: 19.3%

Q: And the inhibition [3]?
A: 4.32%

Q: For Cc1cccc2nc(-c3ccc(-c4cccc(C(=O)NCCc5cn(C)cn5)c4)s3)[nH]c12, which inhibition [1] is on record?
A: 1.8%

Q: What about the inhibition [2] of the same molecule?
A: 1.96%

Q: What about the inhibition [3] of the same molecule?
A: 1%

Q: How did the inhibition [1] turn out when CCC(CC)(Cc1ccccc1)NC(=O)[C@H](Cc1ccc(OC)c(OC)c1)Nc1ccc(C#N)c2ccccc12 was run?
A: 2.88%

Q: What about the inhibition [2] of the same molecule?
A: 2.31%

Q: And the inhibition [3]?
A: 3.47%

Q: Which inhibition [1] does the source give for CC(C)CNCc1cccc(-c2ccc(CN(CCCN3CCN(C)CC3)C(=O)CCC3CCCC3)cc2)c1 here?
A: 38.9%

Q: And the inhibition [2]?
A: 56.9%

Q: And the inhibition [3]?
A: 9.11%
